Data taken from PubChem BioAssay.
Calls of active or inactive are those of the source.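 Rule for the calls, unless noted: active = compound raises GLP1 secretion from the human gut endocrine cells, with no numeric limit stated; inactive = the rest.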

Key:
[1] = stimulators of insulin release from INS-1E, primary screen, cell-based, 5 mM glucose, NPC library (AID 1117329;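 active = compound raises insulin release from rat beta cells at 5 mM glucose, no numeric limit stated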); settings: rat INS-1E insulin secretion, at 10 µM, stronger effect = higher value
[2] = growth inhibition of GSK3B-pretreated HCT116 cells – cell-based, CellTiter-Glo, 0.2 to 20 µM (AID 1117336;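 active = compounds lowering colon cancer cell viability after pretreatment blocking the GSK3B kinase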); settings: HCT116 viability after GSK3B inhibitor, at 20 µM, stronger effect = higher value
[3] = inhibition of endothelial tube formation, primary screen, imaging, VEGF stimulated, CD31 staining, tube area, NPC library (AID 1117340;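 active = compound that reduces growth-factor-driven endothelial tube area in a mixed cell culture, no cutoff stated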); settings: VEGF-stimulated ADSC/ECFC co-culture, at 10 µM, stronger effect = higher value
[4] = GLP1 release stimulators, primary, NCI-H716, NPC library (AID 1117341); settings: NCI-H716 cells, at 10 µM, stronger effect = higher value
[5] = HCT116 colon cancer cell growth inhibition, primary screen, CellTiter-Glo luminescence, NPC library (AID 1117342;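 active = compounds that lower survival of HCT116 colon cancer cells in the luminescence readout, no numeric limit stated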); settings: at 20 µM (top of the series)
[6] = reduced SW480 viability measured with CellTiter-Glo, NPC library, primary (AID 1117343;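 active = compounds that lower viability of the colon cancer cells in the luminescence readout, with no numeric limit stated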); settings: CellTiter-Glo luminescence; at 20 µM (top of the series)
[7] = NPC library primary testing for decreased DLD-1 cell viability via CellTiter-Glo (AID 1117346;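 active = compounds that lower survival of DLD-1 colon cancer cells in the luminescence readout, no cutoff given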); settings: DLD-1 viability, CellTiter-Glo luminescence; at 20 µM (top of the series)
[8] = target: 6-phosphogluconate dehydrogenase, decarboxylating (Homo sapiens) (UniProt P52209); assay: inhibition of human phosphogluconate dehydrogenase – biochemical, recombinant enzyme, NADPH absorbance, primary screen (AID 1159550;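 active = at least 20% inhibition of 6-phosphogluconate dehydrogenase activity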); settings: recombinant 6PGD, NADPH absorbance 341 nm; at 10 µM; stronger effect = higher value
Chain of 6-phosphogluconate dehydrogenase, decarboxylating (Homo sapiens) (P52209 whole entry, looked up): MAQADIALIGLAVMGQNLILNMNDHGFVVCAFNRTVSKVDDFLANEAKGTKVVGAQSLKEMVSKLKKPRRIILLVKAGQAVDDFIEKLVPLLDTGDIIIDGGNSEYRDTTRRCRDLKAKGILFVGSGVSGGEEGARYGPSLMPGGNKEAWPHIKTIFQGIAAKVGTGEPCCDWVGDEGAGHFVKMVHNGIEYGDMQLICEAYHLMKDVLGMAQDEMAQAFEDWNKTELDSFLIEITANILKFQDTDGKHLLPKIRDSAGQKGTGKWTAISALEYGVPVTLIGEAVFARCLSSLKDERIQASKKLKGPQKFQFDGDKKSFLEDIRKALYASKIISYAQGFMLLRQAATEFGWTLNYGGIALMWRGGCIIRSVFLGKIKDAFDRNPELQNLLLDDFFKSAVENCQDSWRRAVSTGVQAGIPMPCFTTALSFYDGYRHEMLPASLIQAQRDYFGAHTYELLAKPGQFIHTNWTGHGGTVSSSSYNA

[9] = EMT-state selective cytotoxicity in co-culture – imaging, PC-3E GFP, TEM4-18 mCherry, primary screen (AID 1345086;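 active = compounds killing one labelled cell type while sparing the other, by normalised counts and ratio limits, not self-fluorescent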;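 for all read-outs here: cells exposed to compound for 72 h before imaging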;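 for red/green cell ratio (normalised): normalised mesenchymal count divided by normalised epithelial count so high means epithelial killing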); settings: PC-3E GFP / TEM4-18 mCherry co-culture, imaging cell counts, at 1 µM; for red/green cell ratio (normalised): actives lie on both sides, counts scaled to control wells, 1 = unselective
[10] = measured here: epithelial PC-3E GFP cell survival
[11] = measured here: mesenchymal TEM4-18 mCherry cell survival

Q: Which insulin secretion stimulation [1] does the source give for `CC1CCC(NC(=O)N(CCCl)N=O)CC1` (stereo not drawn) here?
A: Its insulin secretion stimulation is 2% (inactive).

Q: What about the viability decrease [2] of the same molecule?
A: The viability decrease was -24.4% (inactive).

Q: And the tube area decrease [3]?
A: Its tube area decrease is 25.1% (inactive).

Q: What about the GLP1 secretion stimulation [4] of the same molecule?
A: Its GLP1 secretion stimulation is 1.7% (inactive).

Q: What about the inhibition of viability [5] of the same molecule?
A: Its inhibition of viability is -2.27% (inactive).

Q: What about the viability decrease (inhibition) [6] of the same molecule?
A: Its viability decrease (inhibition) is 12.6% (inactive).

Q: And the viability decrease (inhibition) [7]?
A: Its viability decrease (inhibition) is -14.1% (inactive).

Q: And the inhibition [8]?
A: The inhibition was 2.66% (inactive).

Q: And the red/green cell ratio (normalised) [9]?
A: The red/green cell ratio (normalised) was 1.17 (inactive).

Q: What about the normalised cell number [9, 10] of the same molecule?
A: The normalised cell number was 1.17.

Q: What about the normalised cell number [9, 11] of the same molecule?
A: The normalised cell number was 1.37.

Q: What does the source list for `O=C(O)CCCCCCCC(=O)O`?
A: insulin secretion stimulation [1]: 0.4% (inactive); viability decrease [2]: -10.2% (inactive); tube area decrease [3]: 2.7% (inactive); GLP1 secretion stimulation [4]: -4.7% (inactive); inhibition of viability [5]: -4.13% (inactive); viability decrease (inhibition) [6]: 15% (inactive); viability decrease (inhibition) [7]: -3.7% (inactive); inhibition [8]: -2.42% (inactive); red/green cell ratio (normalised) [9]: 0.99 (inactive); normalised cell number [9, 10]: 1.08; normalised cell number [9, 11]: 1.07

Q: With `CCN(CC)C(=O)c1cccc(C)c1` as the molecule, how does the insulin secretion stimulation [1] read?
A: The insulin secretion stimulation was 5% (inactive).

Q: What about the viability decrease [2] of the same molecule?
A: Its viability decrease is 3.4% (inactive).

Q: And the tube area decrease [3]?
A: Its tube area decrease is -44.2% (inactive).

Q: And the GLP1 secretion stimulation [4]?
A: The GLP1 secretion stimulation was 2.9% (inactive).

Q: What about the inhibition of viability [5] of the same molecule?
A: Its inhibition of viability is -3.2% (inactive).

Q: And the viability decrease (inhibition) [6]?
A: Its viability decrease (inhibition) is -14.3% (inactive).

Q: And the viability decrease (inhibition) [7]?
A: Its viability decrease (inhibition) is 12.4% (inactive).

Q: What about the inhibition [8] of the same molecule?
A: Its inhibition is 9.21% (inactive).

Q: What about the red/green cell ratio (normalised) [9] of the same molecule?
A: Its red/green cell ratio (normalised) is 1.18 (inactive).

Q: And the normalised cell number [9, 10]?
A: The normalised cell number was 1.

Q: And the normalised cell number [9, 11]?
A: Its normalised cell number is 1.19.
